Measured values published in PubChem BioAssay (NCI).
The panel holds about 83,000 compounds, 20% with a hit somewhere; the sample as a whole holds those more often.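 Testing used 96-well plates and a 48-hour single-concentration exposure. Example: -40 means 40% of the starting cells died.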 Unmarked numbers belong to inactive results. Calls of active or inactive are those of the source. How the source made its calls: active means growth percent below 10; inactive means the rest.

Test system: RXF 393 renal
Assay: NCI-60 one-dose screen, 48 h (100 = growth as untreated, 0 = no growth, -100 = all killed)
Conditions: 10 µM unless noted

Row | Structure (SMILES) | growth
1 | CCOC(=O)c1c(C)[nH]c(C(=O)CCC(=O)OC)c1C | 112%
2 | C=C1C(=O)O[C@H]2[C@H]1CC/C(COC(=O)NCc1ccc(Cn3c(=O)sn(CCCCl)c3=O)cc1)=C\CC[C@@]1(C)O[C@@H]21 | -76.7% (active)
3 | COc1cc(C2C=C(c3cccc(NC(C)=O)c3)Nc3ncnn32)cc(OC)c1OC (stereo not drawn) | -28.3% (active)
4 | O=C(Oc1ccc[nH]c1=O)c1cc([N+](=O)[O-])cc([N+](=O)[O-])c1 | 83.3%
5 | COc1ccc(Oc2nc(Nc3ccc(N4CCOCC4)nc3)ncc2NC(=O)c2cc(OC)cc(OC)c2)cc1 | 58.6%
6 | COC(=O)c1ccc2oc(NC(=O)c3ccc(N4CCOCC4)c([N+](=O)[O-])c3)nc2c1 | 119%
7 | O=C1Nc2ccccc2/C1=N/N=C/c1ccc(OC2OC(CO)C(O)C(O)C2O)cc1 (stereo not drawn) | 114%
8 | C=CC(=O)Nc1cccc(C)c1Nc1cc(-c2cccnc2Cc2c(C)c(OC)cc(OC)c2C)ncn1 | -0.169% (active)
9 | OC(COc1cccc2ccccc12)CN1CCN(c2ccccc2)CC1 (stereo not drawn) | 9.82% (active)
10 | CC(=O)Nc1cccc(C2=CC(c3ccc(C)cc3)n3ncnc3N2)c1 (stereo not drawn) | 96.4%
11 | O=C(CC12CC3CC(CC(C3)C1)C2)NCCOCCOCCNC(=O)c1cc2c(o1)C(=O)c1ccccc1C2=O | -92.3% (active)
12 | N=C(N)c1ccc(-c2ccc(/C=C/c3ccccc3)s2)cc1 | 39.2%
13 | CNC1(C#N)CCN(Cc2ccccc2)CC1 | 99.1%
14 | O=C(/C=C/C12c3ccccc3C(c3ccccc31)C1C(=O)N(c3ccccc3)C(=O)C12)c1ccc(Cl)cc1 (stereo not drawn) | -71.2% (active)
15 | CCNCCNc1cc(-c2ccc(Cl)cc2)c(C#N)c2nc3ccccc3n12 | -82.9% (active)
16 | CN(C)c1ccc2cc(-c3ccccc3F)c(N)nc2c1 | 19.1%
17 | O=C1Nc2ccccc2/C1=N/N=C/c1c[nH]c2ccccc12 | 57.5%
18 | COc1ccc(/C=C(\C#N)n2nnc3ccccc32)cc1 | -39.3% (active)
19 | N#Cc1c(Oc2ccc([N+](=O)[O-])cc2)nc2sc3cc(Cl)ccc3n2c1=N | 32.6%
20 | O=C(NCCOCCOCCOCCNC(=O)c1cc2c(o1)C(=O)c1ccccc1C2=O)NC12CC3CC(CC(C3)C1)C2 | -52.9% (active)
21 | O=C(Oc1ccc([N+](=O)[O-])cc1)c1ccc(CBr)cc1 | 114%
22 | CCn1c(Sc2nnc(NC(=O)CCN3CCCC3)s2)nc2c1c(=O)n(C)c(=O)n2C | 110%
23 | CC(=[N-])N1CCC[C@@H](Nc2c3ccccc3nc3ccccc23)C1.[Cl][Pt].[NH-]CCC[NH-] | -24.3% (active)
